In all, about 48,000 compounds went through this assay and about 13,000 (27%) showed an effect of 50% or more. This is one part of the list.

In this experiment the test system is Wolbachia pipientis. Briefly: Anti-Wolbachia Cell-Based Screen. In kind it is functional. Details: scale not given: in the data most compounds retested in dose-response had high values. Particulars: 5 µM.
As to `Cc1nc2cc(OCc3nc(C(=O)NC(CO)CO)co3)ccc2s1`, the “Percent Effect” value is -12.2%.

Regarding `COCCn1cnnc1Cn1ccnc1-c1ccccc1C`, the “Percent Effect” value was -14.43%.

In the case of `O=C(O)c1ccc(C2CCCN(C(=O)c3ccc[nH]3)C2)cc1` (centres undefined), the “Percent Effect” value is 96.47%.

As for `CN(C)C(=O)NC[C@H]1OC[C@@H]2CCN(Cc3ccoc3)C[C@@H]21`, the “Percent Effect” value was determined as -34.99%.

In the case of `Cc1noc(C)c1CNC(=O)N1CCCC(C)CC1` (centres undefined), the “Percent Effect” value was -2.86%.

As to `OCCN1CCN(Cc2cc(Cl)cc3cccnc23)CC1`, the “Percent Effect” value amounted to 0.645%.

Take `Cc1ccc(-n2nnc(C(=O)NC(C)C)c2C2CC2)cc1`: the “Percent Effect” value is reported as 124.2%.

On to `CCC(C)(NCC(=O)OC)c1nc(C)cs1` (centres undefined), for which the “Percent Effect” value worked out at 4.251%.

In the case of `COc1cc(N2C[C@@H](C)[C@](O)(C3CC3)C2)nc(N)n1`, the “Percent Effect” value was -24.25%.

Turning to `Cc1ccc(CN2CC[C@@H]3O[C@@H](C(=O)N4CCN(C)CC4)C[C@@H]32)cc1.O=C(O)C(F)(F)F.O=C(O)C(F)(F)F`, the “Percent Effect” value came out at 117.4%.

As for `CN(C(=O)c1ccc(C2CCCO2)s1)C1CCS(=O)(=O)CC1` (centres undefined), the “Percent Effect” value is on record as 4.966%.

For `CC1=C(c2ccc(Cl)cc2)S(=O)(=O)N=C1N1CCc2ccccc21`, the “Percent Effect” value came to 182.9%.

With `C[C@H](NC(=O)C1(N(C)Cc2ccccc2)Cc2ccccc2C1)C(N)=O`, the “Percent Effect” value is given as -2.365%.

Take `Cc1nc(C)c(C(=O)NCCNc2cc(N3CCCC3)ncn2)s1`: the “Percent Effect” value is listed as 20.28%.

In the case of `CC(C)(C)c1cnc(CN2CCC[C@H]2CO)o1`, the “Percent Effect” value is listed as -3.159%.

Take `Cc1nc([C@H]2C[C@@H]3CCN(Cc4cnn(C)c4)C[C@H]3O2)sc1C`: the “Percent Effect” value was 3.707%.

With `CN(C(=O)CN1CCc2nn(C)c(=O)cc2C1)c1nccs1`, the “Percent Effect” value came out at -17.97%.

As for `CC(=O)NC1CCCN(c2nc3ccccc3cc2CO)C1` (centres undefined), the “Percent Effect” value is given as 8.297%.

For the molecule `Cc1ncccc1O[C@H]1CCN(C(=O)c2cccs2)CC[C@@H]1O`, the “Percent Effect” value is -0.5375%.

Consider `c1ccc(-c2nc(CN3CCCC3Cn3cccn3)no2)cc1` (centres undefined), for which the “Percent Effect” value was determined as 97.29%.

As for `CCNC(=O)C1CCN(c2cc(-c3ccccc3)nc3ccnn23)C1` (centres undefined), the “Percent Effect” value is 11.77%.

Consider `Cc1cccc(CN2CCc3ncnc(N4CCCC4)c3CC2)n1.O=C(O)C(F)(F)F`, for which the “Percent Effect” value is 88.17%.

`COCc1nc(C(=O)N(Cc2ccccc2)CC(C)C(=O)O)cs1` (centres undefined): the “Percent Effect” value is given as 6.809%.

For the molecule `CCC(=O)N1CCN(C(=O)CCn2cccn2)CC1`, the “Percent Effect” value was 5.19%.

For `O=C(Nc1ccnc(OC2CCOC2)c1)c1ccc(F)cc1Cl` (centres undefined), the “Percent Effect” value was -10.63%.

As to `O=C(c1ccncc1)N1CCC(Oc2cccc(C(F)(F)F)c2)CC1`, the “Percent Effect” value is -12.2%.

Regarding `COc1cc(CN(C)C(=O)NCc2ccccn2)ccc1SC`, the “Percent Effect” value is reported as -14.77%.

As for `COc1ccc(CNCc2cn(C)nc2C)cc1`, the “Percent Effect” value is recorded as 122.7%.

Turning to `Cc1cc(C)c(CNC(=O)N2CCCC2c2cccn2C)c(=O)[nH]1` (centres undefined), the “Percent Effect” value is 1.985%.

For the origin of these results see ChEMBL document CHEMBL3988442, “University of Dundee, Small-Polar-MMV Screening Library” (2021).
